This is an account of results in PubChem BioAssay AID1671202 (University of Kansas High Throughput Screening Laboratory, 2021).

Where “and” joins values, the source holds several entries; their conditions need not be identical. Equal entries are not always repeated. Out of some 190,000 compounds screened, about 6,900 (3.6%) were called active. Many of the other results were omitted from the sample, so actives are more common in it than they were. Values without a mark were called inactive. Cut-off read from the data, not from the text of the source: active = inhibition above about 50%; inactive = the rest.

The target in the test is Huntingtin (Homo sapiens) (UniProt P42858). In words: mutant huntingtin-calmodulin interaction inhibitors – biochemical, AlphaScreen, primary screen (AID 1671202).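 For inhibition: 0% = both proteins with DMSO and 100% = one protein alone.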 Particulars: AlphaScreen His-mHTT/GST-CaM binding, luminescence; at 15 µM, active compounds read high. On the technique in general: Bead proximity is the source of the signal in Alpha formats.
Huntingtin (Homo sapiens), sequence (P42858 whole entry, looked up, stated change not applied): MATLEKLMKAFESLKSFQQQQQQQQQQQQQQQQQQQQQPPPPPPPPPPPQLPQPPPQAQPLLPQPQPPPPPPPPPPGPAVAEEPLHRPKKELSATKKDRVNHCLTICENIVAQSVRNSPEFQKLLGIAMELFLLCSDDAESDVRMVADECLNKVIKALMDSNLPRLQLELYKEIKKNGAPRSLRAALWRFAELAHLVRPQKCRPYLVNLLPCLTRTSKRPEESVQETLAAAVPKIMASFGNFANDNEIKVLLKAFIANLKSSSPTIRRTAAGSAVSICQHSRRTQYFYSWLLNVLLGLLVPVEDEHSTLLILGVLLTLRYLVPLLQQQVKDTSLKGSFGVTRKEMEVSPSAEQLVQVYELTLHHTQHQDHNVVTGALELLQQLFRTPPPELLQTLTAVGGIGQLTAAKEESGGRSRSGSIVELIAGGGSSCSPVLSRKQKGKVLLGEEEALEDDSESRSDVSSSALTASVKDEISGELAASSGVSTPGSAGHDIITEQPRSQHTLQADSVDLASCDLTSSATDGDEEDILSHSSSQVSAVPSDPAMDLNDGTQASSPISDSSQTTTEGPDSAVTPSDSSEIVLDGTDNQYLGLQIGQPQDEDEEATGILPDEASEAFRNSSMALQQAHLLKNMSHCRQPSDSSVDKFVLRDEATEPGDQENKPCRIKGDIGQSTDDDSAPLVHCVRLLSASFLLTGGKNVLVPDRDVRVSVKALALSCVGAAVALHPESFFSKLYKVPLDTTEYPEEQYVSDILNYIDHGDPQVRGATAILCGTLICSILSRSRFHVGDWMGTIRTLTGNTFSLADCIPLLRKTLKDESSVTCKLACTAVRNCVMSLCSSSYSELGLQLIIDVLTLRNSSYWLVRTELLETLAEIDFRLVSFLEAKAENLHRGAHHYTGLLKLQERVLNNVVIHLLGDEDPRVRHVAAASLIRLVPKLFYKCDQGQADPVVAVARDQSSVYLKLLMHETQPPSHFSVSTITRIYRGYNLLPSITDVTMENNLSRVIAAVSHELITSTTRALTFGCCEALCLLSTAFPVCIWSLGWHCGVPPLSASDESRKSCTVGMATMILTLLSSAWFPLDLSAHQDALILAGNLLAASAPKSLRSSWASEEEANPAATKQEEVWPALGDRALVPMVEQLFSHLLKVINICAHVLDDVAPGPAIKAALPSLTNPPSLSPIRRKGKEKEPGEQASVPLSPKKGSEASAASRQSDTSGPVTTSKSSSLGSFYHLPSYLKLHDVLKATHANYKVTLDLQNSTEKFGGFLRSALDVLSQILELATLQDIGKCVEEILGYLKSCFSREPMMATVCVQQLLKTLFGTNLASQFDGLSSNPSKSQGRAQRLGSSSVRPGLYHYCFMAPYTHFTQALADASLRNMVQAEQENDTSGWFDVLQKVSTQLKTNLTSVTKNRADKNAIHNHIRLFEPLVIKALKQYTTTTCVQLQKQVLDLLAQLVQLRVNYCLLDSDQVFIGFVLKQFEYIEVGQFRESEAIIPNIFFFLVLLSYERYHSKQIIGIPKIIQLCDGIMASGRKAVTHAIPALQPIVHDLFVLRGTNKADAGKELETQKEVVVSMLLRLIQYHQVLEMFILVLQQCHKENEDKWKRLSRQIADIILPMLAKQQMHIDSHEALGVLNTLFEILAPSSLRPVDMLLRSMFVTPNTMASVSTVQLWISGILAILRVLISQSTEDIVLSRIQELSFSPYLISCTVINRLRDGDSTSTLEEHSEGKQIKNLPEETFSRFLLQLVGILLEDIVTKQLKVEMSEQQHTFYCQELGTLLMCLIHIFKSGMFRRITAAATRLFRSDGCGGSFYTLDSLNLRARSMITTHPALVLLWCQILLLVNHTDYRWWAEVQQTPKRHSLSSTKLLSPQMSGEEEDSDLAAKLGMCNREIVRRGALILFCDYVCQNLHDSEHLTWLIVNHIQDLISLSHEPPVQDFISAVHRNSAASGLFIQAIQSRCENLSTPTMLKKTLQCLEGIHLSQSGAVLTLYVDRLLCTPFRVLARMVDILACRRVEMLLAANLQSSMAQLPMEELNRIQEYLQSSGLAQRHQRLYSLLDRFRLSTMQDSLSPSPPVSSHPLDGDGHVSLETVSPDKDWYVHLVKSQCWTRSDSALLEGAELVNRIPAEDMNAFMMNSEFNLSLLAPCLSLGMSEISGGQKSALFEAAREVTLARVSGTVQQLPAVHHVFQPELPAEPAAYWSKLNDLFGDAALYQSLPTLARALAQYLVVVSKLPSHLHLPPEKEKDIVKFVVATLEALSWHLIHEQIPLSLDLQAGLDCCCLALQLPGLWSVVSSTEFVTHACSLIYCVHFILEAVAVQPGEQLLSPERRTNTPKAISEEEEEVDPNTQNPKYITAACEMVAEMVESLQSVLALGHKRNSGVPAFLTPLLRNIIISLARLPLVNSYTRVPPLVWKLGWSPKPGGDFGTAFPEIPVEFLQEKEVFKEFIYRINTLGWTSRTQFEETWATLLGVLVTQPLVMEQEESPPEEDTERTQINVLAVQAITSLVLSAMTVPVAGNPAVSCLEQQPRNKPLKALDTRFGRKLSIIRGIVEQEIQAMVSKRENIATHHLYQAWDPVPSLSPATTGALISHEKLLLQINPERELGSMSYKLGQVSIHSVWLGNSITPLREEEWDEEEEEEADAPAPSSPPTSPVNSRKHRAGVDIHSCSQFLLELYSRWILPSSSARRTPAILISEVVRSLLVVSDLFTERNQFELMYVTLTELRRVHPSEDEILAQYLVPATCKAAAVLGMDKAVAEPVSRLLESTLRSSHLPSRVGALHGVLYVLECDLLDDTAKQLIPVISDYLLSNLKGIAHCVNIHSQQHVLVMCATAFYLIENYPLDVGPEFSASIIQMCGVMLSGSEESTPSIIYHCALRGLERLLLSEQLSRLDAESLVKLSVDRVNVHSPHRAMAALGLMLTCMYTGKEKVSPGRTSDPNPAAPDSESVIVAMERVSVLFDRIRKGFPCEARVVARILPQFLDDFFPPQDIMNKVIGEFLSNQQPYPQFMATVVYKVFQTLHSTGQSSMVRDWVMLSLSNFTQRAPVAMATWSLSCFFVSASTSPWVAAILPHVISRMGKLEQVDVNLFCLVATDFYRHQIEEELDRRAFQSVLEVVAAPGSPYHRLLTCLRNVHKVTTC
`COc1ccc2c(c1)OCC/C2=N\OC(=O)c1cc(Cl)ccc1OC`: the inhibition entry was “inactive”.
With `O=C(NCc1cccnc1)c1cnn2c1NC(c1cccs1)CC2C(F)(F)F` (stereo unspecified) the figure was 4.91%; with `COc1ccc(C(=O)Nc2nc3ccccc3s2)cc1Br`, -8%.
Turning to `CNC(=O)C1CCN(Cc2cc3ccccc3n2Cc2ccc(F)cc2)CC1`, the inhibition is 85.1% (active).
To `CCN=C1SC(C(=O)Nc2ccc(Cl)cc2)CC(=O)N1CC` (stereo unspecified) belongs 7%; to `COc1ccccc1Nc1cc(C)nc2ccc(Cl)cc12`, 0%.
With `O=C(CCc1ccccc1)N1N=C(c2cccc([N+](=O)[O-])c2)CC1(O)C(F)(F)F` (stereo unspecified) the figure was 26%.
For `O=C(Nc1ccc(F)cc1)c1cc(S(=O)(=O)NCCc2ccc(Cl)cc2)ccc1F`, the inhibition was 61% (active).
With `O=C(CSc1ccc(C(F)(F)F)cc1[N+](=O)[O-])Nc1ccccc1Cl` the figure was 8%; with `CNC(=O)C[C@H]1C(=O)N(c2ccc(OC)cc2)C[C@@H]1Cc1ccccc1`, -3.3%; with `O=C(CSc1nnc(NC(=O)c2ccc(Cl)c(Cl)c2)s1)NCc1ccco1`, -5.3%.
With `N#Cc1ccc(C2Oc3ccccc3C3CC(c4ccccc4)=NN32)cc1` (stereo unspecified) the figure was 14% and 1.44%.
On to `CC(C)(C)C(=O)NCCC(O)C1CC1` (stereo unspecified), for which the inhibition was -4%.
As for `COc1cc(CN2CCN(Cc3cc(OC)c(OC)c(OC)c3)CC2)cc(OC)c1`, the inhibition was -4.6%.
For the compound `CSc1ccc(Oc2cccc3c2S(=O)(=O)N([C@H](C)c2ccccc2)C[C@@H](COCc2ccccc2)O3)cc1C`, the inhibition is -4.7%.
With `COc1ccc(NC(=O)N2CCC(Cc3ccccc3)CC2)cc1` the figure was -3.2%; with `Cc1ccccc1-n1nc2c(c1NC(=O)/C=C/c1ccco1)CSC2`, 98% (active); with `CN(C)c1ccc(C(=O)NC2CCN(c3ccccc3)C2=O)cc1` (stereo unspecified), -3.2%.
To `Cc1ccc(CNC(=O)c2ccnc(N3CCNC(c4ccccc4)C3)c2)cc1` (stereo unspecified) belongs 35.5%; to `CC(C)(C)NC(=O)N1CCC(CNS(=O)(=O)c2ccc(Br)s2)CC1`, -7.3%; to `COc1ccc(-c2ncc3c(n2)CCN(C(=O)c2cccc(OC)c2)C3)cc1`, 11.1%.
Take `CCc1ccc(S(=O)(=O)N=C2C=C(Br)C(=O)c3ccccc32)cc1`: the inhibition was 38%.
For `Oc1ccc(N=Nc2nccs2)c(O)c1`, the inhibition was 99.9% (active).
Turning to `COc1ccccc1OCCCCOc1ccccc1OC`, the inhibition is -8.5%.
Consider `Cc1ccc(NC(=O)CC2COc3ccccc3NC2=O)cc1C` (stereo unspecified), for which the inhibition was -3.7%.
For `COc1ccc(CN2CCc3nc(Nc4ccc5c(c4)OCCO5)ncc3C2)cc1`, the inhibition is 55.6% (active).
Take `O=C(NCc1ccc(F)cc1)C1CCN(c2nccn3nc(-c4ccc(F)cc4)cc23)CC1`: the inhibition is 4.41%.
With `O=C(C1COc2ccccc2O1)N1CCc2c(nc3cc(-c4ccccc4)[nH]n3c2=O)C1` (stereo unspecified) the figure was 76.2% (active).
With `Cc1ccccc1NS(=O)(=O)c1cc(Br)cc2c1N(C(=O)C1CC1)CC2` the figure was 2%; with `Cc1ccc(C2CC(c3cccc(F)c3)=NN2C(=O)CN2CCOCC2)cc1` (stereo unspecified), 67.8% (active); with `CCC(=O)N1CCc2ccccc2C1C(=O)NCc1ccc(OC)cc1` (stereo unspecified), 3.87%.
With `COc1ccccc1C(CCNCc1ccccc1)c1ccc2c(c1)OCO2` (stereo unspecified) the figure was 47.4%.
`Cc1ccc(NC(=O)N2CCCC(CC(=O)N3CCN(c4ccccc4F)CC3)C2)cc1` (stereo unspecified): the inhibition is 8.68%.
In the case of `Nc1cc(C2CCN(C(=O)Nc3cc(Cl)cc(Cl)c3)CC2)no1`, the inhibition was 1.32%.
With `CC(=O)c1sc(NC(=O)c2ccccc2[N+](=O)[O-])nc1C`, the inhibition is -19.4%.
Regarding `CCCc1cc(=O)[nH]c(SCC(=O)Nc2cc(C(F)(F)F)ccc2Cl)n1`, the inhibition was -6.6%.
`Cc1cc(CNC(=O)CSc2ccncc2)no1`: the inhibition was -14.6%.
With `COc1cc2c(cc1OC)C(COc1cc(C)cc(C)c1)N(C(=O)CC1CCCCC1)CC2` (stereo unspecified), the inhibition is 32%.
With `O=S(=O)(Nc1ccc(F)cc1)c1cccnc1Nc1ccc(Cl)cc1` the figure was -23.3%.
To `COc1cccc(N2CCN(C(=O)c3ccc(Cl)cc3Cl)C(C)C2=O)c1` (stereo unspecified) belongs 3.4%; to `Cc1nc(NC(=O)c2ccoc2C)sc1C`, 10%.
To `CC(Oc1ccc(Cl)cc1)C(=O)N1CCn2c(nnc2C(C)C)C1` (stereo unspecified) belongs 2.1%; to `COc1cc(CNc2cc(C)cc(C)c2)c([N+](=O)[O-])cc1OC`, 75% (active).
Consider `CCN1c2ccc(C)cc2C(=O)NC12CCN(C(=O)c1cc(F)cc(F)c1)CC2`, for which the inhibition was 3.5%.
Consider `Cc1ccc2[nH]cc(CCN3CC(C(=O)Nc4cccc(Br)c4)CC3=O)c2c1` (stereo unspecified), for which the inhibition was 39.7%.
As to `COc1ccccc1N1CCN(C(=O)CSCc2ccccc2C)CC1`, the inhibition is 66.4% (active).
With `COc1ccc(N=Cc2cc(Cl)cc(Cl)c2O)cc1OC` the figure was 4%.
`COc1ccc(C2CC(c3cccs3)=NN2c2ccccc2)cc1` (stereo unspecified): the inhibition is -183%.
Consider `N#CC1=C(N)Oc2n[nH]c(C(F)(F)F)c2C1c1cccnc1` (stereo unspecified), for which the inhibition is -2%.
As for `COc1ccc(C2CC(=O)Oc3ccc(C(C)(C)C)cc32)cc1` (stereo unspecified), the inhibition is -22.8%.
With `CCCNc1cc(N2CCCC(CCC(=O)Nc3ccc4c(c3)OCCO4)C2)ncn1` (stereo unspecified) the figure was 62.5% (active).
As for `O=c1oc2ccccc2cc1-c1csc(N=Cc2ccccc2O)n1`, the inhibition was 26%.
With `COc1ccc(NC(=O)Nc2cccc3cccnc23)cc1` the figure was 11.4%; with `COc1cc(CN2CCN(Cc3cc(OC)c(OC)cc3OC)CC2)cc(OC)c1`, 7.3%; with `Cc1cc(C(=O)Nc2ccccc2)nc2ccnn12`, -10.8%.
Regarding `COc1cc2c(cc1OC)C(C(=O)O)C(c1cccc([N+](=O)[O-])c1)N(C)C2=O` (stereo unspecified), the inhibition is 0%.
For the compound `O=C1C(c2ccc(F)cc2)N(C2CCCC2)C(=O)CN1C1CCCCCC1` (stereo unspecified), the inhibition is -6%.
As for `CCC(c1ccccc1)c1nc(-c2ccc3nnn(C)c3c2)no1` (stereo unspecified), the inhibition was -20.7%.
To `CC1C(=O)N(c2ccc(Br)cc2)CCN1C(=O)C1CCCC1` (stereo unspecified) belongs -6.1%; to `Cc1nc(-c2ccccc2)oc1CC(=O)NCCN1CCCCCC1`, 100% (active); to `O=C(COc1ccccc1)Nc1nc2ccccc2s1`, -8.3%.
With `COc1ccc(-c2cc3nc4c(c(=O)n3[nH]2)CN(C(=O)c2ccc(C)nc2)CC4)cc1` the figure was 1.93%.
As to `COc1cccc(CN2CCOCC2)c1OC`, the inhibition is -5.1%.
With `CCNC(=O)c1c(O)c2cccc3c2n(c1=O)CC3` the figure was 0%; with `CC(C)C(=O)N(C)CC(=O)N1N=C(c2ccccc2Cl)CC1c1ccc(F)cc1` (stereo unspecified), 57% (active); with `CCOc1cccc2c1OC1(CCCCC1)N1N=C(c3cccnc3)CC21` (stereo unspecified), 27%.
As to `CCc1nn(-c2ccc(F)cc2)c(CC)c1C(=O)N1CCN(C)CC1`, the inhibition was 9.8%.
With `CN1CCN(c2nc3c(c(=O)[nH]c(=O)n3C)n2CC(=O)c2ccc(Cl)cc2)CC1` the figure was -4%; with `COc1ccccc1OCC(=O)Nc1c2c(nn1-c1ccc(F)cc1)CS(=O)(=O)C2`, -5.8%.
Turning to `Cc1cc2[nH]c(C(=O)Nc3cc(F)c(F)c(F)c3)c(CN(C)C)c2s1`, the inhibition is 8.9%.
On to `COc1cccc(C2CC(=O)C3=C(C2)Nc2ccccc2NC3c2cccc(F)c2)c1` (stereo unspecified), for which the inhibition is 25%.
For the compound `CCN1CCC2(CC1)N=C(c1ccccc1O)CC(c1ccc(C)cc1)N2` (stereo unspecified), the inhibition is 51.5% (active).
With `Cc1ccc(Nc2nc(-c3ccc(O)cc3O)cs2)nc1` the figure was 100% (active).
As for `CCc1ccc(NC(=O)CN2C(=O)C(c3ccccc3)=NC23CCCCC3)cc1`, the inhibition is -7.57%.
With `C=CCN(CC=C)S(=O)(=O)c1ccc(C(=O)Nc2nnc(-c3ccc(F)cc3)o2)cc1` the figure was 6%; with `Cc1ccccc1-n1c(=O)n(C2CC2)c(=O)c2c1ncn2Cc1c(F)cccc1F`, -4.6%.
Turning to `COc1ccc(-c2nc(COc3cc(C)ccc3F)no2)cc1`, the inhibition was -32.4%.
Take `COc1ccc(OCc2noc(-c3cccc(F)c3)n2)cc1`: the inhibition was -9.7%.
As for `Cc1cc(-c2[nH]c3c(c2-c2cc(C)sc2C)c(=O)n(C)c(=O)n3C)c(C)s1`, the inhibition is -3%.
With `CC(NC(=O)C1CCN(c2nccn3nc(-c4ccccc4)cc23)CC1)c1ccc(F)cc1` (stereo unspecified) the figure was -3.07%; with `Cc1nnc2ccc(S(=O)(=O)N(Cc3ccccc3)c3ccc(F)cc3)cn12`, -2.4%; with `COc1ccccc1C(=O)Nc1nc2n(n1)C(c1ccccc1)C=C(c1ccc(Cl)cc1)N2` (stereo unspecified), 51% (active).
To `CCCNC(=O)C1CN(C(=O)c2ccccc2F)CC1c1cccc(F)c1` (stereo unspecified) belongs -5.9%; to `C=CCOc1ccc(/C=C2\SC(=O)N(c3ccccc3)C2=O)cc1OC`, 3%.
With `Cc1ccsc1C1N(c2ccc(Cl)c(Cl)c2)C(=O)C2CCCN21` (stereo unspecified) the figure was 96.1% (active); with `COc1ccc(NC(=O)N2CCCC2c2nc(-c3ccc(F)cc3F)no2)cc1F` (stereo unspecified), 5.86%; with `C=CCn1c(=O)c2cnc(-c3ccc(Cl)cc3)nc2n(C)c1=O`, -3.7%.
As for `Cc1cc(C)c(NC(=O)CNC2CC(C)(C)NC(C)(C)C2)c(C)c1`, the inhibition was -6.9%.
For `CC(=O)N1CCc2[nH]c3ccc(C(=O)NC4CCCCC4)cc3c2C1`, the inhibition was 9.6%.
To `CCOc1ccc(NC(=O)N2CC(C)Oc3ccc(C)cc32)cc1` (stereo unspecified) belongs 1.01%; to `O=C(Nc1cc([N+](=O)[O-])ccc1Cl)c1ncn[nH]1`, 4%.
With `CC1=C(C(=O)Nc2ccc(C)cc2C)C(c2ccccc2[N+](=O)[O-])n2ncnc2N1` (stereo unspecified) the figure was 25%; with `CC(=O)NC(c1ccccc1)c1ccc2cccnc2c1O` (stereo unspecified), 100% (active).
As for `COc1ccc(-c2nc(SCC(=O)Nc3ccc(OC(F)(F)F)cc3)[nH]c(=O)c2C#N)cc1`, the inhibition is 14%.
As for `COC(=O)Oc1c([N+](=O)[O-])cc2oc(=O)sc2c1[N+](=O)[O-]`, the inhibition was 53% (active).
To `O=C(Cc1nnc(-c2cccc(F)c2)o1)N1CCOCC1` belongs -5.8%.

Broadly, the inhibition is the drop in the measured response relative to a control, in per cent.
